Records with an inconclusive call do not appear. Entries that show only a call come without a potency. Calls of active or inactive are those of the source. Calls follow the shape of the dose curve; as a rule, active = well fitted activation curve with a large enough effect in the signal ratio in the repeat runs, with a control signal flat (not every such curve was filed as active); inconclusive = weak or mixed curves; inactive = flat fitted curve, though single readings scatter; the % refers to the signal ratio.
Potency is read from the fitted curve at half-maximal effect.

This test in a line: qHTS assay for small molecule activators of the heat shock response signaling pathway (AID 743210).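 As to activation: HeLa cells with beta-lactamase reporter driven by heat shock elements.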 The settings on record: HeLa HSE-bla reporter, beta-lactamase ratio, 5 h; series mostly up to 62.6 µM. An outline of the steps: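 Reporter gene assay: HeLa cells stably bearing an HSE-bla construct, compound treatment 5 h at 37 C, LiveBLAzer substrate 2.5 h at RT, fluorescence intensity.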
Background: Quantitative high-throughput screening tests each substance at several concentrations.
With `CC(C)CC(C)N` (stereo not given), the Potency entry is “inactive”.

For the compound `N#CCCSCCC#N`, the Potency entry is “inactive”. Turning to `Clc1ccc(C(Cl)(Cl)Cl)c(Cl)c1`, the Potency entry is “inactive”.

`CN(C)CCc1c[nH]c2ccc(O)cc12`: the Potency is 59.7 µM (active).

As to `CC(C)OC(=O)C(O)(c1ccc(Cl)cc1)c1ccc(Cl)cc1`, the Potency entry is “inactive”.
